# In the library only some 0.44% were active in any assay of this set; here they are far more common.
# EPAC2 ag = activates human EPAC2 exchange factor. EPAC2 activation, biochemical qHTS; response scale: 100% = 6.5 mM cAMP response. Potency, µM (titrated, usually from 154 µM), hits mostly activators. 360,000 tested, 0.079% active. AID 720711; note: nearly all actives have a fitted effect of over 50% in size
#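 Compounds were added across a concentration range to EPAC2 (100 nM), RAP1B-BODIPY-GDP (250 nM) and GDP (50 uM). After 5 min at room temperature, fluorescence was recorded at 5-min intervals for 30 min.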
# USP1-UAF1 inh = blocks the human USP1/UAF1 deubiquitinase complex; recombinant USP1/UAF1, Ub-Rhodamine cleavage fluorescence; O94782; Potency, µM (series often up to 57.1 µM), hits mostly inhibitors; 390,000 tested, 0.23% active; note: nearly all actives have a fitted effect of over 60% in size
# Target sequence (O94782 whole entry, looked up): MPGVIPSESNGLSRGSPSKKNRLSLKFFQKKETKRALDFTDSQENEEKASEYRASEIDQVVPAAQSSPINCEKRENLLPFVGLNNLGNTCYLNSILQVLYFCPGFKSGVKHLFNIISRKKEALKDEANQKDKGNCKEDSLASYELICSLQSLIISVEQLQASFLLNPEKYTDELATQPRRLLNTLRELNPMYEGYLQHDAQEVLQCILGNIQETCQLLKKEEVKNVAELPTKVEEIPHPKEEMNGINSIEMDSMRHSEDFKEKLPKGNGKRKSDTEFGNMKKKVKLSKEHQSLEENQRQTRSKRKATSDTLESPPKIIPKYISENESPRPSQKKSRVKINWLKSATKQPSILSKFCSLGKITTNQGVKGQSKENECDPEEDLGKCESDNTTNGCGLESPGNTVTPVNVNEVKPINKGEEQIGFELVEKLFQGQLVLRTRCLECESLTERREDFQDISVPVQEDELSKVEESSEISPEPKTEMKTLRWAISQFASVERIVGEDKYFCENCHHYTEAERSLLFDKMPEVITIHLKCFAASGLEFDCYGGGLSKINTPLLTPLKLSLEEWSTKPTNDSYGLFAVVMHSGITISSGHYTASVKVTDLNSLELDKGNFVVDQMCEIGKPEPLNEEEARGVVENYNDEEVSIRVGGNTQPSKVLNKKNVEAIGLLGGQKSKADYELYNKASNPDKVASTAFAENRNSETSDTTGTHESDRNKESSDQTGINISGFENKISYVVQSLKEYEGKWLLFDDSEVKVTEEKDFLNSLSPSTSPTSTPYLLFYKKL
#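 Step one: compound is pinned into 1nM USP1/UAF1 in HEPES pH 7.8 buffer with TCEP. Step two: 15 min room-temperature incubation. Step three: Ub-Rho (150nM final) starts cleavage, tracked by fluorescence over six one-minute reads.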
# EPAC1 antagonist = antagonists of human EPAC1. Potency, µM (titrated, usually from 115 µM), most hits filed as inhibitors. 360,000 tested, 0.14% active. AID 720709. EPAC1 GEF assay, Rap1b-BODIPY-GDP exchange fluorescence. O95398; note: nearly all actives have a fitted effect of over 50% in size
# EPAC2 antagonist = antagonists of human EPAC2. EPAC2 GEF exchange of Rap1B-BODIPY-GDP, fluorescence. Potency, µM (doses to about 114 µM), most hits filed as inhibitors. 360,000 tested, 0.18% active; note: nearly all actives have a fitted effect of over 45% in size
# EPAC1 agonist = activates human EPAC1 exchange factor; 360,000 tested, 0.073% active; Potency, µM (highest dose often 154 µM), most hits filed as activators; O95398; AID 720707; EPAC1 agonist qHTS, biochemical assay; response scale: 100% = response to 6.5 mM cAMP; note: nearly all actives have a fitted effect of over 60% in size
#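 Fluorescent GDP-exchange assay: 100 nM EPAC1 with 250 nM Rap1B preloaded with BODIPY-GDP and 50 uM GDP; compounds tested as concentration series, 5 min at room temperature, then read every 5 min for 30 min (ex 480/em 540 nm); normalized to 6.5 mM cAMP.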
# Hits are given with their value; - = inactive; ? = inconclusive; . = no result shown. Calls come from the whole dose curve; as a rule, active = well fitted curve in the direction sought with a large enough effect; inconclusive = small, poorly fitted or top-dose-only effect, or another doubt; inactive = no such curve, though single readings can be large; an effect the other way counts as inactive or inconclusive.
SMILES,EPAC2 ag,USP1-UAF1 inh,EPAC1 antagonist,EPAC2 antagonist,EPAC1 agonist
COc1ccc(N2CCN(C(=O)CCc3ccccc3OC)CC2)cc1,-,-,89.1µM,-,-
COc1ccc(OC)c(C2C3CN(C(C)C)CC=C3C(C#N)=C(N)C2(C#N)C#N)c1 (configuration not stated),-,?,-,?,-
O=C(NCC(c1ccco1)N1CCCCC1)c1cccc(NS(=O)(=O)c2ccc(Br)cc2)c1 (configuration not stated),-,-,?,-,126µM
COc1cc(C2Nc3ccccc3-c3nnc(SCc4ccc(C)cc4)nc3O2)cc(OC)c1O (configuration not stated),.,-,.,.,.
CN1CCc2c(sc3c2C(=O)NC(c2ccc(OC(=O)c4ccc(C(C)(C)C)cc4)cc2)N3)C1 (configuration not stated),.,32µM,.,.,.
CCCCn1c(=O)[nH]c2nc3cc(N)ccc3nc2c1=O,100µM,28µM,-,-,100µM
COc1ccc(C2=NN(c3ccc(C=O)cc3)C(c3ccccc3)C2)cc1 (configuration not stated),-,-,-,-,-
CN1CCc2c(sc3c2C(=O)NC(c2ccccn2)N3)C1 (configuration not stated),-,32µM,-,-,-
CC1=Nc2ccccc2/C1=C\c1nc(-c2ccc(F)cc2)oc1O,?,28µM,-,-,89µM
C[N+]1(C)CCC(=C2c3ccccc3CC(=O)c3sccc32)CC1,-,28µM,-,-,-
Cc1ccc(Cl)cc1N1CCN(C(=O)C2CCN(Cc3nc(-c4ccc(Cl)cc4)oc3C)CC2)CC1,.,-,.,.,.
Clc1ccc(-c2csc(=Nc3cccnc3)n2CCCn2ccnc2)cc1Cl,-,-,-,-,-
CCOC(=O)CC1C(=O)NCCN1C(=O)c1ccc(F)cc1F (configuration not stated),-,-,-,-,-
COc1cc2c3nnc(-c4ccc(F)cc4)c-3cn(Cc3ccc(C)cc3)c2cc1OC,-,32µM,-,-,-
O=C(N/N=C/c1c(O)ccc2ccccc12)c1cccnc1,-,-,?,-,-
O=C(O)C(c1ccccc1)N1C(=O)/C(=C\c2ccc(-c3ccccc3Cl)o2)SC1=S (configuration not stated),112µM,?,-,-,-
Cc1ccc2c(CC(=O)Nc3c(C(=O)c4ccc(F)cc4)oc4ccccc34)coc2c1C,.,-,.,.,.
O=C(N/N=C\c1c(O)ccc2ccccc12)c1cncc(Br)c1,?,32µM,-,-,?
CCCCCN1C=CC=C/C1=C\C=C(C#N)C#N,-,-,-,-,-
O=C1C=C(N(CCO)Cc2ccccc2)c2ccccc2C1=O,-,3.5µM,45µM,?,-
COc1ccc(/C(O)=C/c2nc3ccccc3n(-c3ccccc3)c2=O)cc1,89µM,?,-,-,-
COc1ccc(C(=O)c2nccc3cc(OC)c(OC)cc23)cc1OC,-,14µM,-,-,-
COc1ccc(NC(=O)C2Cc3c(-c4cccc(C(C)=O)c4)ccnc3O2)cn1 (configuration not stated),-,.,-,-,-
N#C/C(=C/c1ccc(N2CCCCCC2)o1)c1ccc(Cl)cc1,-,?,-,-,-
O=C(N/N=C/c1cc(Cl)cc(Cl)c1O)c1ccncc1,?,32µM,-,-,-
SMILES,EPAC2 ag,USP1-UAF1 inh,EPAC1 antagonist,EPAC2 antagonist,EPAC1 agonist
CC(C)(C)c1ccc(S(=O)(=O)/N=C2\C=C(NS(=O)(=O)c3ccccc3)C(=O)c3ccccc32)cc1,-,?,?,?,-
COc1cc2cc(Oc3ccc4ccc(=O)oc4c3)c(=O)oc2cc1O,-,-,50.1µM,-,79.4µM
NC(=O)Cc1ccc(C(=O)c2ccc(Cl)cc2Cl)s1,-,-,-,-,-
CCOC(=O)c1nn(-c2ccccc2C)c(=O)c2c(N)scc12,-,?,-,-,-
CCOc1ccc(NC(=O)/C(C#N)=C/c2ccc(N3CCCC3)c(C)c2)cc1,-,-,-,-,112µM
CCCCCCc1cc2cc(C(=O)OCC)c(=O)oc2cc1O,-,-,-,-,-
O=[N+]([O-])c1cc([N+](=O)[O-])c2oc(-c3ccccc3)c(Br)c2c1O,-,?,25.1µM,20µM,-
CCOc1ccc2oc(C(=O)N(C)CC(=O)Nc3ccc(OCC)c(OCC)c3)c(C)c2c1,-,-,-,-,56µM
O=C1N/C(=C\c2ccc(O)cc2)C(=O)c2ccccc21,-,28µM,-,-,-
Cc1ccc(N(Cc2cccs2)C(=O)COc2ccccc2[N+](=O)[O-])cc1,.,-,.,.,.
O=S(=O)(c1cc(O)ccc1O)c1cccc2c(S(=O)(=O)c3cc(O)ccc3O)cccc12,-,?,79.4µM,-,-
Oc1ccc(NCc2cccc(OCc3ccc(F)cc3)c2)cc1,-,?,45µM,-,-
O=C(Nc1cccc(Cl)c1)N(Cc1nc2ccccc2c(=O)[nH]1)C1CCCC1,-,-,-,-,-
Cc1ccc(CCNC(=O)c2ccc(CSc3nc4ccncc4n3Cc3ccc(F)cc3)cc2)cc1,.,-,.,.,.
Cc1ccc(C(=O)CSc2ncc3c(n2)-c2ccccc2N(Cc2ccc(Cl)cc2)S3(=O)=O)cc1,.,-,.,.,.
COc1ccc(C2CC(c3c(O)n(C4CCCCC4)c(=O)[nH]c3=O)=Nc3ccccc3S2)cc1 (configuration not stated),.,-,.,.,.
CCOC(=O)c1c(C)oc2c1C(=O)c1ccccc1C2=O,-,?,-,-,-
CCOC(=O)C1CCN(C(=O)Cn2c(=O)cc(C)c3c(C)nn(C)c32)CC1,.,-,.,.,.
CN1CCc2c(sc3c2C(=O)NC(c2ccc(OC(=O)c4ccccc4)cc2)N3)C1 (configuration not stated),.,-,.,.,.
O=C(O)c1ccc(Nc2nc3ccccc3nc2NS(=O)(=O)c2cccs2)cc1,-,-,?,-,-
CS(=O)(=O)C1=NSC2=NC(=O)/C(=C\c3cccn3-c3ccc(Cl)cc3)C(=N)N21,-,-,35µM,-,-
Cn1cccc1/C=C1\CCC/C(=C\c2cccn2C)C1=O,-,22.4µM,-,?,100µM
COc1ccc(C2=NC(C)(C)N(CC(=O)Nc3ccc(F)c(F)c3)C2=O)cc1,.,-,.,.,.
Cc1cccc(C)c1-n1cccc1/C=C1\SC(=S)N(c2cccc(C(=O)O)c2)C1=O,-,?,50µM,?,-
CC(C)C[C@H]1COCCS(=O)(=O)N1Cc1cccc(Cl)c1,-,-,-,?,-
CCN(CC)c1ccc(/C=C2/C(=O)c3ccc(C(=O)O)cc3C2=O)cc1,-,13µM,?,?,-
COC(=O)CCC(=O)OC1(C)C(=O)C2=CN(CCCOC(C)C)C(c3ccc(OC)cc3)=CC2=C(Br)C1=O (configuration not stated),-,28µM,-,-,-
COc1ccc2c(c1)CC(C(=O)NCCN1CCN(c3cccc(C)c3C)CC1)CO2 (configuration not stated),.,-,.,.,.
Cc1sc2ncn(CC(=O)NCc3ccco3)c(=O)c2c1-c1ccc(F)cc1,-,-,-,-,-
COc1cccc(/C(O)=C/c2nc3ccc(C(=O)NCCc4ccc(Cl)cc4)cc3[nH]c2=O)c1,112µM,?,-,-,?

# High-throughput results: PubChem, National Center for Advancing Translational Sciences (NCATS)
